Experiment [1] concerns Proto-oncogene tyrosine-protein kinase receptor Ret (Homo sapiens), P07949 [Y791F]. Conditions: at 1 µM.
For experiment [2], the target named is Macrophage-stimulating protein receptor (Homo sapiens) (UniProt Q04912). Conditions: at 0.1 µM.
Experiment [3] shares this target. Conditions: at 1 µM.
The target in experiment [4] is Proto-oncogene tyrosine-protein kinase ROS (Homo sapiens) (UniProt P08922). Conditions: at 0.1 µM.
For experiment [5] the target is unchanged. Conditions: at 1 µM.
Experiment [6] concerns the target Proto-oncogene tyrosine-protein kinase Src (Homo sapiens) (UniProt P12931). Conditions: at 0.1 µM.
The target is the same in experiment [7]. Conditions: at 1 µM.
Experiment [8] concerns the target Tyrosine-protein kinase Srms (Homo sapiens) (UniProt Q9H3Y6). Conditions: at 0.1 µM.
Experiment [9] has the same target. Conditions: at 1 µM.
The target in experiment [10] is Tyrosine-protein kinase SYK (Homo sapiens) (UniProt P43405). Conditions: at 0.1 µM.
The target is the same in experiment [11]. Conditions: at 1 µM.
The target of experiment [12] is T1, Tyrosine-protein kinase Tec (Homo sapiens) (UniProt P42680).
T1 sequence (whole entry): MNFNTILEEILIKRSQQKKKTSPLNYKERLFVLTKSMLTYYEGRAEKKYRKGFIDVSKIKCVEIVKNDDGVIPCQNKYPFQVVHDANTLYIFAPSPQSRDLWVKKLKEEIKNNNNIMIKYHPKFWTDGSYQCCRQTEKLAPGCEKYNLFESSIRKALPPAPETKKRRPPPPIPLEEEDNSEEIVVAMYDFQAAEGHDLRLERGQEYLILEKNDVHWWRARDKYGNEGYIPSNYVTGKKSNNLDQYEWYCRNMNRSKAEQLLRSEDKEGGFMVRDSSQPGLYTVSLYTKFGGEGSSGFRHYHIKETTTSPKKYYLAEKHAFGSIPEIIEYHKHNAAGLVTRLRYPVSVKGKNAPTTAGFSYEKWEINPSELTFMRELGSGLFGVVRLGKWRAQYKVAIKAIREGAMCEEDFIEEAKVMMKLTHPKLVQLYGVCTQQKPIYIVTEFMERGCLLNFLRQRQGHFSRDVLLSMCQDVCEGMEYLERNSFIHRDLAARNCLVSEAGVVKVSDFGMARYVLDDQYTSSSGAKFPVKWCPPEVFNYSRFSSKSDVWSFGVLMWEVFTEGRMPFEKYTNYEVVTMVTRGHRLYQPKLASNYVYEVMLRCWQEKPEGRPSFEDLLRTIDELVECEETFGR
Conditions: at 0.1 µM.

Experiment [13] addresses T1, Tyrosine-protein kinase Tec (Homo sapiens). Conditions: at 1 µM.
Experiment [14] addresses Angiopoietin-1 receptor (Homo sapiens) (UniProt Q02763). Conditions: at 0.1 µM.
For experiment [15] the target is unchanged. Conditions: at 1 µM.
Experiment [16] deals with T2, Non-receptor tyrosine-protein kinase TNK1 (Homo sapiens) (UniProt Q13470).
T2 sequence (whole entry): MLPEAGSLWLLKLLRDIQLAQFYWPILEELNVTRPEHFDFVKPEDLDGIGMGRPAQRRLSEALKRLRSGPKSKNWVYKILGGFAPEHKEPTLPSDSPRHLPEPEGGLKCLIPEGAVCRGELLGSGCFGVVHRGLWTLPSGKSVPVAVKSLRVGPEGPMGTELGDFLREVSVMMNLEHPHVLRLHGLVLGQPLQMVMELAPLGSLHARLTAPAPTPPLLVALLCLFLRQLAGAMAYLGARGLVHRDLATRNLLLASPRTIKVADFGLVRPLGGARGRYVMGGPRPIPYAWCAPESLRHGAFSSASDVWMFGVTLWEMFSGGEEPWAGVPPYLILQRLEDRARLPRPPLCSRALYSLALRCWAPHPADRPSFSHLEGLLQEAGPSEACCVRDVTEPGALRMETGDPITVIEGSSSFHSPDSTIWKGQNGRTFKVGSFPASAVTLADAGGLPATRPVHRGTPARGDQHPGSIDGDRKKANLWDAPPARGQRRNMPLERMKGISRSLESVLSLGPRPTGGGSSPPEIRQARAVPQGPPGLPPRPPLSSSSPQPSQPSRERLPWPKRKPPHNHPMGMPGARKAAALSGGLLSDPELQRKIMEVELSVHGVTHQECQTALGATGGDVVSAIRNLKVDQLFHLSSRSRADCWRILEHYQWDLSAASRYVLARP
Conditions: at 0.1 µM.

Experiment [17] addresses T2, Non-receptor tyrosine-protein kinase TNK1 (Homo sapiens). Conditions: at 1 µM.
The target in experiment [18] is Activated CDC42 kinase 1 (Homo sapiens) (UniProt Q07912). Conditions: at 0.1 µM.
Chain of Activated CDC42 kinase 1 (Homo sapiens) (Q07912 whole entry, looked up): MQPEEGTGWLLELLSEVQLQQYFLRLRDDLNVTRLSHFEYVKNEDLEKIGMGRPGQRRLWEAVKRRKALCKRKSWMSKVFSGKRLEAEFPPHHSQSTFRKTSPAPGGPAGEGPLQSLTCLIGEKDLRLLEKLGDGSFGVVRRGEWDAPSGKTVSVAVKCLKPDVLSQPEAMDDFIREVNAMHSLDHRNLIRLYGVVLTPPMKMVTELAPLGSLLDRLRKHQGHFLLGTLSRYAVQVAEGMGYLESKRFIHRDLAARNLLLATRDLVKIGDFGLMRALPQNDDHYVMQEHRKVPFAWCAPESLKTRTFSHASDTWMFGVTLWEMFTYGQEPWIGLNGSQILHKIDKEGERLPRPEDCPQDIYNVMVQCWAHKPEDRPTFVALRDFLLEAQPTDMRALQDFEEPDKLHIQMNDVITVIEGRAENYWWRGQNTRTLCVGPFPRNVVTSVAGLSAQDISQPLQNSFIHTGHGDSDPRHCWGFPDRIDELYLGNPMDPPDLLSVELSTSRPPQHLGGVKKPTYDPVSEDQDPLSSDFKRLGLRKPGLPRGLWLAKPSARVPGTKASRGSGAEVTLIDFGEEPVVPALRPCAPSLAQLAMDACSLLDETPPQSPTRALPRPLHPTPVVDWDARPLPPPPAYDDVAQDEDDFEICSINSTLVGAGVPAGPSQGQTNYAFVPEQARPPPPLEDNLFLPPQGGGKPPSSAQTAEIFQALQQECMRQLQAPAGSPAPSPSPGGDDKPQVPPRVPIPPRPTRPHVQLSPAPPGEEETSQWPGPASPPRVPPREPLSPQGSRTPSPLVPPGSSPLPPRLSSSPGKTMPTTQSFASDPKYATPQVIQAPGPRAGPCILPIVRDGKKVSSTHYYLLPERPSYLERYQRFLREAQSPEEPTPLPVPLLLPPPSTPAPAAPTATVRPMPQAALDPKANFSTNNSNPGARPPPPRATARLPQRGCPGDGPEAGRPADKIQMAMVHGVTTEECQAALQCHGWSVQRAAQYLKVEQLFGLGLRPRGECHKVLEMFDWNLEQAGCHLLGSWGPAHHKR
Experiment [19] has the same target. Conditions: at 1 µM.
Experiment [20] deals with High affinity nerve growth factor receptor (Homo sapiens) (UniProt P04629). Conditions: at 0.1 µM.

Structures are written as SMILES.

Chain of Proto-oncogene tyrosine-protein kinase ROS (Homo sapiens) (P08922 whole entry): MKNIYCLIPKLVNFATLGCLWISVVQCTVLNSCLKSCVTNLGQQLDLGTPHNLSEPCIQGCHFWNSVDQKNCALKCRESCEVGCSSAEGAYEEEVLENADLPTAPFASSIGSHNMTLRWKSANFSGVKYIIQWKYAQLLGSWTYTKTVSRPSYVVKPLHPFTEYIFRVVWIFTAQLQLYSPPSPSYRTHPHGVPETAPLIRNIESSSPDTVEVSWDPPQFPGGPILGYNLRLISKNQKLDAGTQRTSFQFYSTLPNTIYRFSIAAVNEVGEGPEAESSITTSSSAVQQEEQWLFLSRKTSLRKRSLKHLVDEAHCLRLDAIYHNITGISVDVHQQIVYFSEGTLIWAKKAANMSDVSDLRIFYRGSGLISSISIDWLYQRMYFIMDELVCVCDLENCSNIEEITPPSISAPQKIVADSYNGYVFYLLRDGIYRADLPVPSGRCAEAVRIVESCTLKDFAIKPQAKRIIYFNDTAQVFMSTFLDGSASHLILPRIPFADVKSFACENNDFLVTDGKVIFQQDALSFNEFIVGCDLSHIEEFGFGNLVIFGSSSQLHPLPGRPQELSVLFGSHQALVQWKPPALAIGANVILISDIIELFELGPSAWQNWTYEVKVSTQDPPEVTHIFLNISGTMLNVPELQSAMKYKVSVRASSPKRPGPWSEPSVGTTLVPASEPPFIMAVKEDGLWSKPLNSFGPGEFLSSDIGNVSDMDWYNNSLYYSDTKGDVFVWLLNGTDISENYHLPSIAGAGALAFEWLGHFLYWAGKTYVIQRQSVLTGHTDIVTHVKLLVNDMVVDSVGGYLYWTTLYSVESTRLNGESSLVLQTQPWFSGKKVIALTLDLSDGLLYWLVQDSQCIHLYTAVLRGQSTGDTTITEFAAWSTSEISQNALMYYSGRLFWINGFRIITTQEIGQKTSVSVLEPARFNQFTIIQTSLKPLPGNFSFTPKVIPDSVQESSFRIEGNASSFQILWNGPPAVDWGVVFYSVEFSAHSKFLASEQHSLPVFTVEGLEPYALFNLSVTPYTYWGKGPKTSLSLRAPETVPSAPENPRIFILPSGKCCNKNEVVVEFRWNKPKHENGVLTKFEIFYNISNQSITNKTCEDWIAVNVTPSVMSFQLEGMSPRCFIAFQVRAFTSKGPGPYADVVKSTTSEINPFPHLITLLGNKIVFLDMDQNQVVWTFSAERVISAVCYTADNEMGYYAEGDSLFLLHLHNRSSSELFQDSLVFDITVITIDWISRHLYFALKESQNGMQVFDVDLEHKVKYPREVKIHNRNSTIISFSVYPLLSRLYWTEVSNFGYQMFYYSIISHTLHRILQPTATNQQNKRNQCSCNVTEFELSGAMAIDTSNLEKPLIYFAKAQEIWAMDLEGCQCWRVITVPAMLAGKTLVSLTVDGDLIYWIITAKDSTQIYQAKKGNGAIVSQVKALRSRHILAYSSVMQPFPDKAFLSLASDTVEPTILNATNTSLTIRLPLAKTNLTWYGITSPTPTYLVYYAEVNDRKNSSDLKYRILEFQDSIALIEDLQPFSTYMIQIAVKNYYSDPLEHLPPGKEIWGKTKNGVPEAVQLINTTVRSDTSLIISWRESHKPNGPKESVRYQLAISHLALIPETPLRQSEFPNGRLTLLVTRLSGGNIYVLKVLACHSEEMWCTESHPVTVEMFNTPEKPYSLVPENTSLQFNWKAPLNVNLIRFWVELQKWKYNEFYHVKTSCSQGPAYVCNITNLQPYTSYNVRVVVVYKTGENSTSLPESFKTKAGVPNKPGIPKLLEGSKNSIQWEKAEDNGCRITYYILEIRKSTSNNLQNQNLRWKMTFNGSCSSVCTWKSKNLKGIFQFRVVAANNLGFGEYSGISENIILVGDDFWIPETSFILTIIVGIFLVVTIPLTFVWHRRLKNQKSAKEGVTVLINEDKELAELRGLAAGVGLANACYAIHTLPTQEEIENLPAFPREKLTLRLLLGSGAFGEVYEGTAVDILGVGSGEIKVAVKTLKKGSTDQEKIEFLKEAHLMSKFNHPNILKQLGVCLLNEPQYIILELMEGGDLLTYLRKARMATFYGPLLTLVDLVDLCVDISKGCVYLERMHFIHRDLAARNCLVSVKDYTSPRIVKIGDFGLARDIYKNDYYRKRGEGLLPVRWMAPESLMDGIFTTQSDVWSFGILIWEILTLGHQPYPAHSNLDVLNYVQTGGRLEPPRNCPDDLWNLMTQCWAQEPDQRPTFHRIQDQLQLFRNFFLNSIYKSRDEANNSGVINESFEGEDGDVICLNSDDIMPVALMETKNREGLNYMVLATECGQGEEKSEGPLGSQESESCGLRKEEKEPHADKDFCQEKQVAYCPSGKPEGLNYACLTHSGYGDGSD
Chain of Tyrosine-protein kinase Srms (Homo sapiens) (Q9H3Y6 whole entry): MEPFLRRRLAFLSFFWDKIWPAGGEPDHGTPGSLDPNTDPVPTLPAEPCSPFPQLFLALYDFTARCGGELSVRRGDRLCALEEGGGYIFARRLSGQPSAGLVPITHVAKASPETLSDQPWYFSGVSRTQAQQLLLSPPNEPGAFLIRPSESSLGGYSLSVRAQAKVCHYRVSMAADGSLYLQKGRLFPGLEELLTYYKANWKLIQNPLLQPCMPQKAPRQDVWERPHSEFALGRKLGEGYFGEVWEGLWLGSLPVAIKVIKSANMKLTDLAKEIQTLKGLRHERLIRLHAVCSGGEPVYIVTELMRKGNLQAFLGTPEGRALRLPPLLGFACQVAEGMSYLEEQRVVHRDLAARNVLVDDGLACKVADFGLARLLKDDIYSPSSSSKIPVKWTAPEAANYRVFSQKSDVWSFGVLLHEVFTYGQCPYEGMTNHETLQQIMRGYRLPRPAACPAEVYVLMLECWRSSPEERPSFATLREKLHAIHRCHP
Chain of Angiopoietin-1 receptor (Homo sapiens) (Q02763 whole entry): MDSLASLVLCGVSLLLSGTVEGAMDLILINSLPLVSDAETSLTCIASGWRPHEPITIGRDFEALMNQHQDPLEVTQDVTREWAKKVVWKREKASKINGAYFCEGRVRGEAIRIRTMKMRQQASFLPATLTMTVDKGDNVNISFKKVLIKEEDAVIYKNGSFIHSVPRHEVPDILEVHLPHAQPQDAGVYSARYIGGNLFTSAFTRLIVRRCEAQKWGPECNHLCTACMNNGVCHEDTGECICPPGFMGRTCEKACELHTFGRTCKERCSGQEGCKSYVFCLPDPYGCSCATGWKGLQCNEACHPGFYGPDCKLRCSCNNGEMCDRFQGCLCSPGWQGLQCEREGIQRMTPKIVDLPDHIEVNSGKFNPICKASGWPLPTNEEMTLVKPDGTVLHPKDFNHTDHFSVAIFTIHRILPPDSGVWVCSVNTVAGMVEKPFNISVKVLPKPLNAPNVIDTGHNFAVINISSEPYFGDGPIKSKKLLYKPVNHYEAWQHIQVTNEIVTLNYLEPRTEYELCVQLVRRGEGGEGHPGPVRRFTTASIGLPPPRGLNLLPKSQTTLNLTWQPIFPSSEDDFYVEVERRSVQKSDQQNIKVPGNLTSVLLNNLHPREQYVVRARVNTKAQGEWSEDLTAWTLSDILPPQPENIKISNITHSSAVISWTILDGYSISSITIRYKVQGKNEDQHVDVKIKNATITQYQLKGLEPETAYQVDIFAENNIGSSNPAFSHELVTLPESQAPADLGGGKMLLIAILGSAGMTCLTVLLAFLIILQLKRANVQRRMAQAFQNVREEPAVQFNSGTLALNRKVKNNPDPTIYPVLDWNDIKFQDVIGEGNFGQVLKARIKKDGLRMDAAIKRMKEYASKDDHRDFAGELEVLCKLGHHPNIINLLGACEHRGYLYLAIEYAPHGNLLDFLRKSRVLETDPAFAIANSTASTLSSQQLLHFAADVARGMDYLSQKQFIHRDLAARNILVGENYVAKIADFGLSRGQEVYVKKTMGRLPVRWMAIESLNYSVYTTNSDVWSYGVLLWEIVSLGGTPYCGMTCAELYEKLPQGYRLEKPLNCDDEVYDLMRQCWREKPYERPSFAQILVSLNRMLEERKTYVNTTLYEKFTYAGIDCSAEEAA

As for `Cc1ccc(NC(=O)c2ccnc(N3CCCC3)c2)cc1-c1ccc(C(=O)NCC2CC2)cc1`, the inhibition in experiment [1] was 11.4%; in [2], 8.6%; in experiment [3], 6.95%; in [4], 6.76%; in experiment [5] it was 12%; in experiment [6] it was 4.44%. Further, the inhibition in [7] is 9.16%; in [8] it was -3.02%; in experiment [9] it was -4.02%; in experiment [10], -0.79%; in experiment [11] it was -1.46%; in [12], 0.49%. In addition, the inhibition in [13] was 3.83%; in experiment [14], 1.03%; in experiment [15] it was 5.42%; in experiment [16] it was 2.43%; in experiment [17] it was -2.64%; in experiment [18] it was 1.07%. Further, the inhibition in [19] was 1.27%; in experiment [20], 1.92%.

Regarding `COc1cc2ncn(-c3cc(O[C@@H](C)c4ccccc4Cl)c(C(N)=O)s3)c2cc1OC`, the inhibition in [1] was 72%; in [2], -0.14%; in experiment [3], 2.55%; in [4], 5.59%; in experiment [5], 29.1%; in experiment [6], 10.3%. In addition, the inhibition in [7] is 30.1%; in experiment [8], -3.6%; in experiment [9], -1.13%; in [10], -2.93%; in experiment [11] it was -4.6%; in experiment [12], 1.7%. In addition, the inhibition was 7.65% in experiment [13]; 4.95% in [14]; 24.2% in [15]; 33.8% in experiment [16]; 79.5% in [17]; 3.06% in [18]. The inhibition in experiment [19] was found to be 6.07%; in [20] it was 1.91%.

Consider `CCn1c(-c2nonc2N)nc2c(N3CCCC3)nccc21`, for which the inhibition is 2.26% in [1]; 1.7% in experiment [2]; 0.95% in experiment [3]; 4.19% in [4]; 4.49% in [5]; -2.23% in experiment [6]. In addition, the inhibition in experiment [7] was -2.52%; in experiment [8], 0.27%; in [9], 0.26%; in experiment [10], -1.66%; in experiment [11] it was 2.9%; in experiment [12] it was -1.85%. The inhibition was -3.76% in experiment [13]; 0.7% in experiment [14]; 0.05% in experiment [15]; -3.68% in [16]; -3.3% in experiment [17]; -0.78% in experiment [18]. Moreover, the inhibition in [19] is -0.6%; in experiment [20], 1.23%.

Consider `CCn1c(-c2nonc2N)nc2cncc(C(=O)N3CC[C@H](N)C3)c21`, for which the inhibition in experiment [1] is 13.9%; in experiment [2], 2.92%; in experiment [3] it was 6.19%; in experiment [4], 7.46%; in experiment [5], 6.07%; in experiment [6] it was -1.35%. The inhibition was 7.23% in experiment [7]; 0.37% in [8]; -0.65% in experiment [9]; -5.72% in [10]; 1.83% in experiment [11]; 4.37% in experiment [12]. The inhibition in experiment [13] was 3.68%; in [14] it was 11.3%; in [15] it was 11.4%; in experiment [16], 2.94%; in experiment [17], 2.95%; in experiment [18], 1.08%. Also, the inhibition is 1.01% in [19] and 0.41% in [20].

As for `CCn1c(-c2nonc2N)nc2c(C#CC(C)(C)O)nc(CN3CCCC3)cc21`, the inhibition in experiment [1] was 14.5%; in [2], 27.6%; in experiment [3], -5.13%; in experiment [4] it was 2.54%; in experiment [5], 3.85%; in [6], 0.78%. Besides, the inhibition in [7] was 0.68%; in experiment [8] it was -1.37%; in [9], -0.75%; in experiment [10] it was 6.45%; in experiment [11] it was -0.03%; in experiment [12] it was -0.24%. For the same compound, the inhibition in [13] is 1.81%; in experiment [14], 2.79%; in experiment [15], 3.96%; in experiment [16], -0.12%; in experiment [17], -4.05%; in [18] it was -0.98%. Also, the inhibition was -1.32% in experiment [19] and -2.07% in [20].

As for `COc1ccc2cc(-c3c(-c4ccncc4)nc(-c4ccc([S+](C)[O-])cc4)n3C)ccc2c1` (stereo not given), the inhibition in experiment [1] is -4.94%; in experiment [2] it was 4.56%; in experiment [3] it was 4.27%; in [4] it was 4.08%; in experiment [5], 5.77%; in experiment [6], 4.77%. The inhibition in experiment [7] was 8.58%; in experiment [8] it was -0.98%; in experiment [9], -1.29%; in experiment [10], -1.34%; in experiment [11], -1.16%; in experiment [12] it was 4.18%. For the same compound, the inhibition in experiment [13] came to 5.59%; in experiment [14], 53.3%; in experiment [15] it was 83.2%; in experiment [16], 4.52%; in experiment [17], 8.26%; in experiment [18] it was 0.59%. Also, the values for the inhibition in experiment [19] and in experiment [20] were 0.47% and 2.78%, respectively.
